From PubChem
Sampled rows, rich in hits. Any-hit rate of the full collection: about 2.2%.
TWEAK Fn14 block – inhibitors of TWEAK-Fn14 interaction signaling. 2% of 360,000 active. AID 1159606. TWEAK-stimulated Fn14 reporter cells, luciferase luminescence, 8 h. inhibition, % at 10 µM; in the data active means inhibition above about 50%
LGR2 antag – inhibitors of bursicon-induced Drosophila LGR2 receptor cAMP signaling; AID 720647; HEK293 LGR2, CRE-luciferase, bursicon-stimulated, 4 h; 0.35% of 380,000 active; inhibition, % at 9.99 µM;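 active means drop in luminescence signal, shown as inhibition above about 50% in the replicate tests, limit read from the data, passing the limit was not always enough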;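 further: agonist challenge used bursicon conditioned medium at about half maximal strength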
HSP90 inh – inhibitors of HSP90 luciferase refolding in rabbit reticulocyte lysate. 0.91% of 290,000 active. luciferase refolding luminescence, 3 h. inhibition, % at 5.6 µM;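 active means inhibition above the screen-wide mean plus 3 SD, computed separately per campaign, cut at about 16% in these data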;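 further: inhibitors lower the luminescence because luciferase stays unfolded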
TROY signal inh – TROY signaling inhibition | inhibition, % at 10 µM | Q293 LMP1-TROYcd NF-kB luciferase reporter, 4 h | 0.98% of 360,000 active;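 active means compounds whose plate-normalised and pattern-corrected inhibition of the luciferase reporter signal at the single screening dose is 50% or more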
Hits are given with their value; 0 = inactive; ? = inconclusive; - = no result shown.

SMILES	TWEAK Fn14 block	LGR2 antag	HSP90 inh	TROY signal inh
CCCc1nc([N+](=O)[O-])c(S(=O)(=O)c2ccccc2)n1CC(C)C	83	0	0	0
CNC(=O)c1ccsc1NC(=O)c1ccc(S(=O)(=O)N2CCCc3ccccc32)cc1	76	0	0	0
CCOC(=O)c1c(C)[nH]c(C2=NNC(=Nc3ccccc3)SC2)c1C	0	0	0	0
CC(C)NC(=O)Nc1ccc2c(c1)C(=O)N([C@H](C)CO)C[C@@H](C)[C@H](CN(C)C(=O)c1ccncc1)OCCCC[C@@H](C)O2	-	0	-	-
CC(C)(C)OC(=O)N1CCCC1C(=O)NCCc1ccccc1 (stereo unspecified)	79	-	0	-
O=[N+]([O-])c1cnc2ccccc2c1	0	0	0	0
Cc1c(/C(O)=C2\C(=O)C(=O)N(CCCN(C)C)C2c2cccs2)cnn1-c1ccccc1 (stereo unspecified)	58.5	0	-	65.9
COc1ccccc1Cc1c(-c2ccc(Cl)cc2)nc2c(C)cc(Br)cn12	60	0	-	0
Cc1ccc2occ(/C=N/NC(=O)c3ccccc3Br)c(=O)c2c1	71	0	0	0
Cc1ccc2nc(NC(=O)CSCC(=O)OCC(=O)c3ccc(Br)cc3)sc2c1	74	-	50	64
CC(NC(=O)/C=C/c1cnc2ccccc2n1)C12CC3CC(CC(C3)C1)C2 (stereo unspecified)	77	0	0	75
COCC(=O)N1CC(=O)N2[C@H](CO)[C@H](c3ccc(-c4ccccc4F)cc3)[C@@H]2C1	-	0	-	-
COc1cc(OC)c2c(-c3cccc(-c4ccc(N(C)C)cc4)c3)cc(=O)oc2c1	52	0	-	0
Cc1cc(C)cc(NC(=O)Nc2cccnc2)c1	0	0	0	0
COc1cc(SC)ccc1C(=O)Nc1nccs1	63	0	0	0
C[C@@H]1CN([C@@H](C)CO)C(=O)c2cc(Br)cnc2O[C@H]1CN(C)C(=O)C1CCOCC1	-	0	-	-
O=C(CSc1nc2ccccc2c(=O)n1-c1ccccc1)N1CCc2ccccc2C1	0	0	0	0
CC(C)CCn1c(N)c(S(=O)(=O)c2cccs2)c2nc3ccccc3nc21	90	0	0	86
CC(C)(C)C(=O)Nc1sc2c(c1C#N)CCC2	0	0	0	0
C[C@H](CO)N1C[C@H](C)[C@@H](CN(C)C(=O)C2CCC2)Oc2cc(C#C[C@@H](C)O)ccc2S1(=O)=O	-	0	-	-
O=c1cc(CSc2ccc(Cl)cc2)nc(-c2ccccn2)[nH]1	105.6	0	0	0
COc1ccc2c3c([nH]c2c1)[C@@H](CO)N(Cc1cccnc1)CC31CN(C(=O)c2cccnc2)C1	-	0	-	-
O=C(Cc1ccncc1)NCC[C@H]1CC[C@H](NC(=O)C2CCC2)[C@H](CO)O1	-	0	-	-
CCc1ccccc1C1C(=O)c2ccccc2C1=O	0	0	-	0
CC(=O)c1cccc(-c2ccc3c(c2)C(C)(Cc2ccccc2F)C(=O)N3)c1 (stereo unspecified)	57.5	0	-	0
SMILES	TWEAK Fn14 block	LGR2 antag	HSP90 inh	TROY signal inh
O=c1c2ccccc2oc2ccc(C#CC3(O)CCCCC3)cc12	98	75	-	89
O=C(Nc1ccc2c(c1)OCO2)N[C@@H]1CC[C@H](CCNC(=O)C2CCCCC2)O[C@H]1CO	-	0	-	-
Cc1cccc(CS(=O)(=O)c2ncc(Cl)c(C(=O)NCc3ccc4c(c3)OCO4)n2)c1	89.1	0	0	69.3
COCC(=O)N1[C@@H](CO)[C@@H](c2ccccc2)C12CN(C(=O)Cc1ccccn1)C2	-	0	-	-
Cc1ccc(N(CCC#N)C(=O)CCl)cc1C	56	0	0	0
CN1[C@H](C(=O)Nc2ccccc2)[C@@H](CO)[C@@H]2Cn3c(ccc(-c4ccccc4)c3=O)[C@@H]21	-	0	-	-
O=C(NCCCCc1ccccc1)c1cccc(NC(=O)C2CCC2)c1	101	0	-	0
Cc1cc(/C(N)=N/OC(=O)c2cccc(Cl)c2)no1	0	0	0	0
COCCNC(=O)C[C@@H]1C[C@H]2c3cc(NC(=O)Nc4ccccc4F)ccc3O[C@H]2[C@@H](CO)O1	-	0	-	-
C/C(=N\Nc1ccc(C(=O)c2c(C)cc3ccccn23)cc1[N+](=O)[O-])c1ccc(O)cc1	62	0	0	0
O=C(Nc1nnc(-c2ccccc2)s1)c1cc(S(=O)(=O)N2CCOCC2)c(Cl)cc1Cl	0	-	0	61
NC(=O)[C@H]1CC2(CC(c3cccc(NC(=O)COc4ccc(Cl)cc4)c3)=NO2)CN1C(=O)Cc1ccc([N+](=O)[O-])cc1 (stereo partly specified)	65	0	-	0
CC(Nc1nc(-c2ccc(Cl)cc2)cs1)c1nc2cc(Cl)c(N3CCCCC3)cc2n1CCOCCO (stereo unspecified)	54	?	-	0
COC(=O)c1sc2nc(C)nc(SCC(=O)Nc3sccc3C(N)=O)c2c1C	60	0	-	0
Cc1c(N2C(=O)/C(=C\c3ccccc3O)SC2=S)c(=O)n(-c2ccccc2)n1C	0	0	0	0
CC(=O)Nc1ccccc1C(=O)C(=O)Nc1cccc(C(=O)N2CC(C)CC(C)C2)c1 (stereo unspecified)	78	0	0	0
NC1(C#Cc2ccc3c(=O)c4ccccc4sc3c2)CCCCC1	81	-	-	0
Cc1c(/C(O)=C2\C(=O)C(=O)N(CCCN(C)C)C2c2ccco2)cnn1-c1ccccc1 (stereo unspecified)	80.4	0	-	79.5
CCC(=O)N1CC2(C1)[C@H](c1ccccc1)[C@H](CO)N2CC1CCOCC1	-	0	-	-
C=CCn1c(CSCc2ccc(C)cc2)nnc1SCC(=O)NCc1ccccc1	74	0	0	-
Cc1cc(C(=O)Nc2nc3c(s2)CCCC3)no1	61	-	0	0
CN1CCN(C(=O)C[C@@H]2C=C[C@@H](NC(=O)Nc3ccccc3F)[C@H](CO)O2)CC1	-	0	-	-
Cc1cc(=O)n2c3ccccc3n(CC(O)CN3CCN(Cc4ccccc4)CC3)c2c1C#N (stereo unspecified)	0	0	0	0
C[C@H]1CN([C@@H](C)CO)C(=O)c2cc(-c3ccccc3)cnc2O[C@@H]1CN(C)C(=O)Cc1cccnc1	-	0	-	-
O=S(=O)(Nc1nc2ccccc2nc1Nc1ccc(N2CCOCC2)cc1)c1cc(Cl)ccc1Cl	80	0	0	61
SMILES	TWEAK Fn14 block	LGR2 antag	HSP90 inh	TROY signal inh
CN(Cc1cc(Cl)cc(Cl)c1)CC(C(=O)c1ccccc1)c1ccccc1 (stereo unspecified)	0	?	-	0
O=C(COc1ccc(Br)cc1Br)NC(=S)N1CCCc2ccccc21	64	-	0	0
Nc1ccc2c(c1)C(=O)CCC2	55	-	-	74
CO[C@H]1CN(C)C(=O)c2cc(NC(=O)C3CCC3)ccc2OC[C@H](C)N(Cc2cccnc2)C[C@H]1C	-	0	-	-
N#Cc1c(NC(=O)Cn2c(=O)oc3ccccc32)oc(-c2ccccc2)c1-c1ccccc1	0	0	0	68
Cc1cccc(OCc2cc(-c3ccccc3)no2)c1C	0	0	0	0
CCCn1c(SCC(=O)N2c3ccccc3Sc3ccccc32)nc2c1c(=O)n(C)c(=O)n2C	0	-	0	50
C[C@@H]1CCCCO[C@H](CN(C)C(=O)Nc2ccc(C(F)(F)F)cc2)[C@H](C)CN([C@H](C)CO)C(=O)c2cc(NS(=O)(=O)c3cn(C)cn3)ccc2O1	-	0	-	-
C=CC[C@@H](CC(=O)N(CCO)Cc1ccccc1)C(=O)N[C@H](COC(=O)[C@@H](CC=C)CC(=O)OC(C)(C)C)Cc1c[nH]c2ccccc12	0	0	-	0
O=C(Cc1ccccc1F)Nc1nc(-c2ccc(F)cc2)cs1	51.6	0	0	57.6
COC(=O)C[C@H]1C[C@H]2c3cc(NC(=O)Nc4ccc(F)cc4)ccc3O[C@H]2[C@H](CO)O1	-	0	-	-
